This is part of a sample that, as a whole, favours compounds with a hit. Of some 79,000 tested, about 15% had one in any assay. A number with no mark means an inactive call. Activity calls are given as the source filed them. No stated cut-off is given here; in the data, active means growth inhibition above about 70%; inactive means the rest.

A short description of the assay: NCI Yeast Anticancer Drug Screen. Data for the wt2 strain (AID 169).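 Further: 0% = growth of vehicle-treated yeast cultures.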 As to conditions: S. cerevisiae wt2 strain growth inhibition; at 100.0 µM; active compounds read high. In outline: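 Read-out: growth inhibition versus vehicle-treated control cultures after compound exposure of the yeast strain.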
For `CS(=O)(=O)SCc1ccc([N+](=O)[O-])cc1`, the growth inhibition is 97% (active). In the case of `Cc1csc(=S)n1OC(=O)NC1CCCCC1`, the growth inhibition was 99% (active). With `CCOc1ccc(NC(=O)C2=C(C)NC(C)=C(C(=O)Nc3ccc(OCC)cc3)C2c2cccc([N+](=O)[O-])c2)cc1`, the growth inhibition was 87% (active). The same measure for `CC(C)(C)N=C(NO)c1ccccc1`: 67%; for `CCCCC/C(=C(\C#N)C(=O)OCC)c1ccccc1`: 1%. The result for `O=C(NCCCl)Sc1ccc(Cl)cc1` reads 92% (active); that for `O=C1Nc2ccc(Br)cc2C1=Nc1ccc2c(c1)OCO2`, -27%. The result for `CCC(C)OC(=O)Nc1ccc(C)c(NC(=O)OC(C)CC)c1` (centres undefined) reads 96% (active); that for `O=C(O)c1cc2ccc(Cl)cc2c(O)c1C1=CCCCC1`, 87% (active).

With `CN(C)Cc1cc(N=Nc2ccc(Cl)cc2)ccc1OC(=O)c1ccccc1`, the growth inhibition is 52%.

On to `CN1CCN(C(=O)/C=C/C(=O)c2ccccc2)CC1`, for which the growth inhibition is 93% (active). The same measure for `CCCC/C=C/C(C)(C(=O)OCC)C(=O)OCC`: 14%. The result for `Cc1nc(-c2cc3cc([N+](=O)[O-])ccc3oc2=O)cs1` reads 99% (active); that for `Cc1nc2ccccc2nc1NNc1ccccc1`, 22%; that for `CN(C)[C@@H]1C(=O)C(C(N)=O)=C(O)[C@@]2(O)C(=O)C3=C(O)c4c(O)cccc4C[C@H]3C[C@@H]12`, 99% (active). `COc1ccc(NC(=O)CC2SC(=Nc3ccccc3C)NC2=O)c([N+](=O)[O-])c1` (centres undefined): the growth inhibition was 92% (active). The same measure for `COc1cc(O)c2c(c1O)C(=O)c1cc(C)ncc1C2=O`: 95% (active); for `CSc1nnc(SC)nn1`: 99% (active). On to `COc1cc(/C=C2\CCC/C(=C\c3ccc(O)c(OC)c3)C2=O)ccc1O`, for which the growth inhibition was 18%. The result for `CN(C)CCNC(=O)c1cccc2cc([N+](=O)[O-])ccc12` reads 87% (active); that for `CCC(C)(C)c1ccc(Oc2cccc(C(=O)O)c2)cc1`, 62%; that for `CCCCCCSc1ncnc2[nH]ncc12`, -3%.

For `CC(=O)Nc1ccc(/C=C/[N+](=O)[O-])cc1`, the growth inhibition was 91% (active). The result for `CCOC(=O)c1[nH]n(-c2ccccc2)c(=O)c1C=NC(=S)C(N)=S` reads 98% (active). For the compound `CCCC(O)C1CC(C(C)C)CCC1C` (centres undefined), the growth inhibition was 74% (active). The same measure for `O=[n+]1c2ccccc2n([O-])c2cc(Br)ccc21`: 98% (active); for `CN(C)CCNC(=O)c1cccc2c1Oc1c(cccc1[N+](=O)[O-])O2`: 26%. With `Nc1ncc(-c2ccc(Br)cc2)s1`, the growth inhibition is 98% (active). The same measure for `Cc1cc2cc3cc(C)c(N)cc3nc2cc1N`: 94% (active); for `CC12C(=O)OC(=O)C(c3ccccc31)c1ccccc12`: 7%. The same measure for `c1ccc2c(OCC3CO3)cccc2c1` (centres undefined): 25%.

As for `CCOC(=N)c1ccc(O)c(OC)c1`, the growth inhibition was -2%. Take `Nc1cc(N)c(N=Nc2cccc3c(S(=O)(=O)O)cccc23)cc1N=Nc1cc([N+](=O)[O-])ccc1O`: the growth inhibition is 47%.

As for `COC(=O)Oc1cc(Cl)c(Cl)cc1Cl`, the growth inhibition was -1%. Take `O=C(O)C1CC(c2ccccc2)=NN1c1ccccc1` (centres undefined): the growth inhibition is 98% (active).

As for `COc1cc([C@@H]2c3cc4c(cc3[C@@H](Nc3ccc(NC(=O)c5cc([N+](=O)[O-])cn5C)cc3)[C@H]3COC(=O)[C@H]23)OCO4)cc(OC)c1O`, the growth inhibition is 17%. The same measure for `O=C(O)c1ccccc1/C=N/N=C1c2ccccc2-c2ccccc21`: 5%; for `O=C1CC(=O)c2ccccc21`: 37%; for `Nc1ncnc2c1ncn2C1OC(CO)CC1O` (centres undefined): 91% (active).

These data come from PubChem BioAssay (NCI).
